From PubChem BioAssay (NCATS)
Records with an inconclusive call do not appear. A number with no mark means an inactive call. The source made the active and inactive calls. Calls follow the shape of the dose curve; as a rule, active = well fitted inhibition curve with a large enough effect; inconclusive = small, poorly fitted or top-dose-only effect; inactive = no such curve, though single readings can be large or run the other way.

Molecular target: Retinaldehyde dehydrogenase 3 (Homo sapiens) (UniProt P47895)
Test: qHTS for Inhibitors of the Aldehyde Dehydrogenase Family (ALDH1A3) Confirmatory screens (AID 2061311); also: nearly all actives have a fitted effect of over 60% in size
Settings: ALDH inhibition qHTS; series mostly up to 46 µM; activity change, negative = inhibition: at the top concentration
% is scaled to controls: 0 for no effect and ±100 for the full control effect; potency is read from the fitted curve at half-maximal effect.

| SMILES | Potency | activity change, negative = inhibition | outcome |
| --- | --- | --- | --- |
| c1cc2c(cc1CNc1ccc(N3CCCCC3)cc1)OCO2 | 12.7 µM (active) |  |  |
| N#Cc1nc(Nc2cccc([N+](=O)[O-])c2)nc(NC2CCCC2)n1 | 22.4 µM (active) |  |  |
| Oc1ccc(COc2cccc3ccccc23)c2cccnc12 | 10.1 µM (active) |  |  |
| CC1(C)CC[C@]2(C(=O)O)CC[C@]3(C)C(=CCC4[C@@]5(C)C[C@@H](O)[C@H](O)[C@@](C)(CO)C5CC[C@]43C)[C@@H]2[C@@H]1O (stereo not given in full) | 11 µM (active) |  |  |
| Cc1ccc(S(=O)(=O)Nc2cc(F)ccc2C(=O)Nc2nc(-c3ccccc3)cs2)cc1 |  | -3.34% |  |
| O=C(O)c1ccc(O)c2ncc(N3CC(N4CCOCC4)C3)cc12 | 12.7 µM (active) |  |  |
| Cc1ccc(CNc2ccc(N3CCCCC3)cc2)cc1 | 20.1 µM (active) |  |  |
| C=C1CN(Cc2ccc(C(=O)Nc3ccccc3N)cc2)C(=O)c2ccccc21 |  | -2.32% |  |
| NC(=O)C1CCN(c2ncc(-c3ccc4c(c3)OC(F)(F)O4)s2)CC1 |  | -16.6% |  |
| CCOC(=O)C1CCN(c2ncc(-c3ccc4c(c3)OCCCO4)s2)CC1 | 10.1 µM (active) |  |  |
| COc1ccc(C2Nc3ccccc3C(=O)N2Cc2ccccc2)cc1COc1ccc(C#N)cc1 (stereo not given) | 12.6 µM (active) |  |  |
| Oc1ccc(COC2CCN(Cc3ccccc3)C2)c2cccnc12 (stereo not given) | 12.7 µM (active) |  |  |
| Cc1ccc2nc3sc(C(=O)NCCCN(C)C)cc3cc2c1 | 21.5 µM (active) |  |  |
| O=C(NCc1ccccc1)C1CCN(c2nc(-c3ccc(Br)cc3)cs2)CC1 |  |  | inactive |
| Cc1ccccc1Nc1nc(C#N)nc(NC2CCCC2)n1 |  | -21.8% [at 0.0073 µM] |  |
